JMJD2A Tudor = blocks the human JMJD2A Tudor domain; O75164; AlphaScreen JMJD2A-Tudor / H3K4me3 peptide binding; Potency, µM (series often up to 114 µM), usual class: inhibitors; 390,000 tested, 4.4% active; AID 504339; further: nearly all actives have a fitted effect of over 50% in size
HP1b binding inh = blocks HP1-beta chromodomain binding to methylated histone tails. P83916. AlphaScreen HP1-beta / biotin-H3K9me3 peptide binding. Potency, µM (series often up to 114 µM), usual class: inhibitors. 390,000 tested, 0.56% active. AID 540317; further: nearly all actives have a fitted effect of over 70% in size
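AlphaScreen: HP1-beta (50 nM) preformed 30 min with biotin-H3(1-18)K9me3 peptide (50 nM) in PBS pH 7.4, 0.01% Tween-20. Compound added for 30 min at RT, then streptavidin donor/nickel chelate acceptor beads (10 ug/mL) for 30 min.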
BAZ2B inh = blocks human BAZ2B; Q9UIF8; AlphaScreen BAZ2B-H3K14Ac peptide displacement; Potency, µM (doses to about 114 µM), usual class: inhibitors; 360,000 tested, 4.4% active; AID 504333; further: nearly all actives have a fitted effect of over 60% in size
Target sequence (Q9UIF8 whole entry, looked up): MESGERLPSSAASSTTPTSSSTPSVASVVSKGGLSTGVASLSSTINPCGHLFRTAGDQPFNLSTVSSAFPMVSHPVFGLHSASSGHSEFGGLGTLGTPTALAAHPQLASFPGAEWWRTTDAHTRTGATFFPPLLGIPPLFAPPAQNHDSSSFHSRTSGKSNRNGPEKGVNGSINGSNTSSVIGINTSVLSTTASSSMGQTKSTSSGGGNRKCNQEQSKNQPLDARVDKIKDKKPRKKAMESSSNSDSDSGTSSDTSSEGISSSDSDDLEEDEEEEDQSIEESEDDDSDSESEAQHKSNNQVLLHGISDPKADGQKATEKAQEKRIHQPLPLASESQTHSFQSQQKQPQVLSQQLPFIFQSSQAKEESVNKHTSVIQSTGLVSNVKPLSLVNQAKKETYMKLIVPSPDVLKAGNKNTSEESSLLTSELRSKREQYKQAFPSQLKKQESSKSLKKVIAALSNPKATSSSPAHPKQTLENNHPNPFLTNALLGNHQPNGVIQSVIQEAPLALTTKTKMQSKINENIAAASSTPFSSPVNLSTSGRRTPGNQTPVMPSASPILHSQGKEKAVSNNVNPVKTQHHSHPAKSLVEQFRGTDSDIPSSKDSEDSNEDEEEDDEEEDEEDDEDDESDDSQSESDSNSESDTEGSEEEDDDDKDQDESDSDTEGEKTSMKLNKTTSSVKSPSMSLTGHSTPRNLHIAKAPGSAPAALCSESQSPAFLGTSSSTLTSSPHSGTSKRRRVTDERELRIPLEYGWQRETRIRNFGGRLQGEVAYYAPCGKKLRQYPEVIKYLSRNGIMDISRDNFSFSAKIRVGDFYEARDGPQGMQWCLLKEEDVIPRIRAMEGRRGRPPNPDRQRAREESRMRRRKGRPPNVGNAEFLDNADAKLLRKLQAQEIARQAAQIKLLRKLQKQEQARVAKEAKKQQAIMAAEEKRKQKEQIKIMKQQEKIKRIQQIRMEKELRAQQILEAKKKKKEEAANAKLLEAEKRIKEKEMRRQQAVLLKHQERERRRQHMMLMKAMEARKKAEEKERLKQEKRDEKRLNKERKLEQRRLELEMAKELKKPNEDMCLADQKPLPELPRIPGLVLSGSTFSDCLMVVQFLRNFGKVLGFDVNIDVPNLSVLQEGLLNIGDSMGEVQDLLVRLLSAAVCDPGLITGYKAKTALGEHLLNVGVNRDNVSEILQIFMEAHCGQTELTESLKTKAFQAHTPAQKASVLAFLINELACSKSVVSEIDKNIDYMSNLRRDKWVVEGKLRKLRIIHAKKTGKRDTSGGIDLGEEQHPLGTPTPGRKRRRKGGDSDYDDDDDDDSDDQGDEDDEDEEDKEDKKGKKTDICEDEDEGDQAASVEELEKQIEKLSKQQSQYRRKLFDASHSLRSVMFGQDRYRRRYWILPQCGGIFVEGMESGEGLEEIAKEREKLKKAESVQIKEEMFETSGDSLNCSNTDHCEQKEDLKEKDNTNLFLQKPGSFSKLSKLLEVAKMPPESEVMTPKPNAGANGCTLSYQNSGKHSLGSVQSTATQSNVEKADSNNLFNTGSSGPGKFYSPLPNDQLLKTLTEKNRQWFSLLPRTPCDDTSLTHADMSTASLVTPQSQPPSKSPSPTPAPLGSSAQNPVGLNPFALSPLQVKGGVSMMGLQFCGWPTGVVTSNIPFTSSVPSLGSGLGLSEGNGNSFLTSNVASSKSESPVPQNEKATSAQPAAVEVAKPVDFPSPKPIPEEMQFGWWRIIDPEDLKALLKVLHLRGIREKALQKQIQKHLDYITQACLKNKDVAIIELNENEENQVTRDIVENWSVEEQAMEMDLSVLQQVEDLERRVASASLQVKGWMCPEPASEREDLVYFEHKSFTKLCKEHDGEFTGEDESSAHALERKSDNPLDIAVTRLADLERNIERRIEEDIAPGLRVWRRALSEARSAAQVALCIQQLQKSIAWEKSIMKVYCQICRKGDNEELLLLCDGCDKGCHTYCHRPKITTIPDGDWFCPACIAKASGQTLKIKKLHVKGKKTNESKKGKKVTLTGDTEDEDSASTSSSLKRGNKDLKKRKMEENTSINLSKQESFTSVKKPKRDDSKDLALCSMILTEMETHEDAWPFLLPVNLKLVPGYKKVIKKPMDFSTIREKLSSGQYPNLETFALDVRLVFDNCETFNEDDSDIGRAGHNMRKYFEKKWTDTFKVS
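AlphaScreen luminescence quantifies BAZ2B engagement of H3K14Ac peptide; the protein and biotinylated peptide are both at 50 nM final, buffer PBS pH 7.4 with 0.01% Tween-20, all steps at room temperature.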
G9a inh = inhibitors of human histone lysine methyltransferase G9a; Q96KQ7; G9a H3K9 monomethylation, AlphaScreen, 2 h; Potency, µM (doses to about 102 µM), hits mostly inhibitors; 350,000 tested, 8.8% active; AID 504332; further: nearly all actives have a fitted effect of over 75% in size
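Enzyme 20 nM + cpd, 15 min RT; add b-H3K9 pep 500 nM / SAM 20 uM; 2 h RT; anti-H3K9me1 Ab 0.5 ug/mL + SA donor / anti-rabbit acceptor beads 20 ug/mL each, 10 min; AlphaScreen read.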
L3MBTL1 block = blocks human L3MBTL1; AlphaScreen L3MBTL1–H3K9me1 peptide binding; Potency, µM (top dose mostly 57.1 µM), most hits filed as inhibitors; 230,000 tested, 0.66% active; Q9Y468; further: nearly all actives have a fitted effect of over 60% in size
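AlphaScreen proximity signal between nickel-chelate acceptor and streptavidin donor beads (final 10 ug/mL) reports binding of 50 nM L3MBTL1 to 75 nM biotin-H3 K9me1 peptide; complex incubated with compounds 30 min at room temperature; cefsulodin titration as control.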
Of the large screens only hits and unclear results are named; the others gave an inactive call. Hits are enriched below; roughly 11% of the tested compounds scored in any of these assays. The call rests on the fitted dose curve; in most records, active means well fitted inhibition curve with a large enough effect; inconclusive means small, poorly fitted or top-dose-only effect; inactive means no such curve, though single readings can be large or run the other way.

COc1ccccc1CNC(=O)CSc1nc(=O)[nH]c2c1CCCC2	none (no result: L3MBTL1 block)
CCC(C(=O)O)n1c(C(F)(F)F)nc2ccccc21 (stereo not given)	none
CC1CC(=O)C2=C(C1)Nc1nc3ccccc3n1C2c1cccnc1 (stereo not given)	none (no result: G9a inh)
COc1ccc(CN2CCN(Cc3c[nH]c4ccccc34)CC2)cc1	JMJD2A Tudor 0.794µM, HP1b binding inh 35.5µM, BAZ2B inh 20µM, G9a inh inconclusive (no result: L3MBTL1 block)
O=C(CN1C(=O)/C(=C/c2ccccc2)SC1=S)NC1CCS(=O)(=O)C1 (stereo not given)	none (no result: L3MBTL1 block)
Nc1nn2c(-c3ccccc3)cc(=O)[nH]c2c1N=Nc1ccc(O)cc1	HP1b binding inh inconclusive, BAZ2B inh inconclusive, G9a inh inconclusive, L3MBTL1 block inconclusive
CCc1ccccc1NC(=O)CN(C)Cc1nc(N)nc(Nc2ccccc2C)n1	JMJD2A Tudor inconclusive
O=C(CSc1nc2ccccc2n1CCc1ccccc1)N1CCOCC1	G9a inh 50.1µM
O=C(NCCCCc1ccccc1)c1cccc(NC(=O)C2CC2)c1	JMJD2A Tudor 56µM (no result: BAZ2B inh, G9a inh, L3MBTL1 block)
Oc1cc2c(cc1O)[C@H]1c3ccc(O)c(O)c3OC[C@@]1(O)C2	JMJD2A Tudor 1.3µM, HP1b binding inh inconclusive, BAZ2B inh 35µM, L3MBTL1 block 35µM
O=C(NCc1cccnc1)c1ccc(-c2cccc(Cl)c2Cl)o1	BAZ2B inh 71µM (no result: G9a inh)
COc1ccccc1/C(C)=N/NC(=O)c1nnn(-c2nonc2N)c1C(C)C	JMJD2A Tudor 20µM (no result: L3MBTL1 block)
O=C(N1CCc2ccc(S(=O)(=O)N3CCN(S(=O)(=O)c4ccc5c(c4)OCCO5)CC3)cc2C1)C(F)(F)F	none (no result: HP1b binding inh, BAZ2B inh, G9a inh, L3MBTL1 block)
CCCCC(CC)CNC(=O)c1ccc2c(=O)n(CCOC)c(=O)[nH]c2c1 (stereo not given)	none (no result: L3MBTL1 block)
Cc1ccc(CN2CCN(C(=O)C3CCCO3)CC2)cc1 (stereo not given)	G9a inh inconclusive
N#CC1=C(N)Oc2c(ccc3ccccc23)C1c1ccsc1 (stereo not given)	G9a inh 44.7µM
CC(C)CCNC(=O)Cn1cc(S(=O)(=O)Cc2ccc(F)cc2)c2ccccc21	BAZ2B inh inconclusive (no result: L3MBTL1 block)
Cc1ccc(N/C=C/C(=O)c2cccs2)cc1C	none
O=C(NCc1ccccc1)c1ccc(-c2ccccc2C(F)(F)F)o1	G9a inh 40µM
Cc1cc(NS(=O)(=O)c2ccc(NC(=O)CSc3nc4ncccc4[nH]3)cc2)nc(C)n1	none
NNC(=O)c1nc[nH]c1C(=O)Nc1ccccn1	JMJD2A Tudor 2.8µM, BAZ2B inh 2.5µM, L3MBTL1 block inconclusive
O=C1ON=C(c2ccccc2)/C1=C/c1ccccc1	G9a inh 45µM
CC1(C#CC[N+]2(C)CCCCC2)CCC2C(O1)c1ccccc1OC2(C)C (stereo not given)	HP1b binding inh inconclusive, BAZ2B inh 56.2µM, G9a inh 3.16µM (no result: L3MBTL1 block)
Cc1nc2ccc(NS(=O)(=O)c3c(C)c(C)cc(C)c3C)cc2s1	BAZ2B inh inconclusive, G9a inh 14µM (no result: L3MBTL1 block)
COc1ccc(OCCn2c(CCNC(=O)C3CCCCC3)nc3ccccc32)cc1	none (no result: BAZ2B inh, G9a inh, L3MBTL1 block)
COc1ccc(CNCc2ccncc2)c(OC)c1	none (no result: G9a inh)
Cc1[nH]n(-c2ccccc2)c(=O)c1C(c1ccccc1[N+](=O)[O-])C(C#N)C#N (stereo not given)	JMJD2A Tudor inconclusive, BAZ2B inh inconclusive, G9a inh 28µM (no result: L3MBTL1 block)
CCOc1cc(/C=C2\SC(=N)N(c3nonc3N)C2=O)ccc1OCC(N)=O	JMJD2A Tudor inconclusive, BAZ2B inh inconclusive, G9a inh 45µM
CNC(=O)C1CCC(Cn2c(=O)c3sccc3n(Cc3ccccc3)c2=O)CC1 (stereo not given)	none (no result: L3MBTL1 block)
Cc1nn(C)c2ncc(C(=O)c3ccccc3O)cc12	G9a inh inconclusive (no result: L3MBTL1 block)
COc1ccc(-c2noc(CN3CCCC(OCc4ccccn4)C3)n2)cc1 (stereo not given)	G9a inh 50µM
COc1ccc(-c2nnc3ccc(SC(C)C)nn23)cc1OC	none (no result: BAZ2B inh, G9a inh, L3MBTL1 block)
COc1ccccc1CN1CCCC(C(=O)N2CCCCC2)C1 (stereo not given)	JMJD2A Tudor 1.8µM, HP1b binding inh 71µM, BAZ2B inh 45µM, G9a inh 18µM
CCCc1cc(=O)oc2cc(OC(C)C(=O)NCC3CCC(C(=O)O)CC3)ccc12 (stereo not given)	none (no result: G9a inh)
